NRP1-CendR mod – NRP-1/CendR interaction modulation. 0.85% of 360,000 active. O14786. FAM-RPARPAR peptide binding to NRP-1, fluorescence polarization. inhibition, % at 25 µM;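 active = inhibition or corrected inhibition above about 18%, plus a signal ratio from 0.5 to 1.5, limit read from the data, passing the limit was not always enough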
PKA-R1A activ – activates the PKA-R1A holoenzyme complex. P00514+P68181. PKA-R1A dissociation, Cy5-IP20 fluorescence polarization; scaled: DMSO 0%, 113 µM cGMP 100%. AID 504707. 0.083% of 340,000 active. activation, % at 11.4 µM;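 active = percent activation above the mean of all tested compounds plus 3 SD, cut at about 19% in these data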;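 note: higher means more PKAc released from R1A so a rise in polarization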
ATG4B inhibitor – ATG4B (human) cysteine protease inhibition; 0.51% of 340,000 active; inhibition, % at 8.33 µM; ATG4B cleavage of LC3-PLA2, NBD-HPC fluorescence, 1 h; AID 504462; in the data active = inhibition above about 40%
VLA-4 inh – inhibition in a human VLA-4 binding assay; P13612; VLA-4 expressing cells, ligand binding flow cytometry; inhibition, % (about 7 µM as worked out from the volumes in the protocol); 0.2% of 330,000 active; AID 2557
PKA-R2B act – activates the human PKA-R2B holoenzyme complex | P22694+P31323 | PKA-R2B holoenzyme dissociation, Cy5-IP20 fluorescence polarization; R2B truncated from residue 108, S112A mutant; 0% DMSO only, 100% 113 µM cGMP | activation, % at 11.4 µM | 0.079% of 340,000 active;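 active = activation above a cutoff set at the mean over all compounds plus 3 SD, cut at about 18% in these data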;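 note: higher means more holoenzyme dissociation and a rise in polarization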
PLA2 ctr – inhibits human PLA2, flagging false ATG4B inhibitors. inhibition, % at 8.33 µM. purified PLA2, NBD-C6-HPC fluorescence, 45 min. 66% of 1,600 active. shares compounds with ATG4B inhibitor
R2B FP artifact – FP assay interference, PKA-R2B counter-screen; shares compounds with PKA-R2B act; FP artifact counterscreen, fluorescence polarization; activation, % at 11.4 µM; 6% of 270 active; AID 504796; in the data active = activation above about 20%;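 note: Cy5 labelled IP20 peptide probe with compound but no PKA protein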
PKA-R2B confirm – PKA-R2B complex activation, confirmation | shares compounds with PKA-R2B act | fluorescence polarization | activation, % at 11.4 µM | 9% of 270 active | AID 504797; in the data active = activation above about 19%
Active calls of the source: *; / = not tested or not shown. Most compounds without a hit are left out; they make up all but 1.6% or so of the library. Cut-off read from the data, not from the text of the source, unless noted: active = inhibition above about 50%; inactive = the rest.

SMILES | NRP1-CendR mod | PKA-R1A activ | ATG4B inhibitor | VLA-4 inh | PKA-R2B act | R2B FP artifact | PKA-R2B confirm | others
Cn1cc(S(=O)(=O)NCCc2ccccc2)c(=O)n(C)c1=O | -6 | 0 | -1 | 21 | -4 | / | /
CC1CCCCC1NC(=O)CNC(=O)c1cccs1 (stereo not drawn) | 10 | -7 | 4 | 9 | 3 | / | /
COc1ccc(CN2C(=O)CN(S(C)(=O)=O)CC2(C)C(=O)Nc2c(C)cccc2C)cc1OC (stereo not drawn) | -10 | / | / | / | / | / | /
Cc1ccc(C2(c3noc(CN(C)CCCN4CCOCC4)n3)CCCC2)cc1 | / | / | / | -6 | / | / | /
Oc1ccccc1/C=N/Nc1ncc(Br)cn1 | -7 | -4 | 4 | 11 | 26* | 3 | 2
CNC(=O)N(O)C1N(NC(=O)Nc2ccccc2)C(=S)SC1(C)C (stereo not drawn) | -10 | -19 | 6 | -5 | -12 | / | /
CCn1c(SCc2nc3scc(-c4ccccc4)c3c(=O)[nH]2)nnc1-c1ccc(Cl)cc1 | -19 | -2 | 2 | -4 | 20* | -2 | -3
C[C@@]12CCC=C[C@H]1[C@H](c1ccccc1Br)N(Cc1ccccc1)C2=O | -1 | 2 | 48* | / | 11 | -3 | -3 | PLA2 ctr=79*
COc1ccc(OC)c(NC(=O)CN(c2ccc(C)cc2)S(=O)(=O)c2c(C)n[nH]c2C)c1 | 6 | -9 | -7 | -5 | -4 | / | /
Cc1ccc(C(=O)CCC(=O)N2CCN(C/C=C/c3ccccc3)CC2)cc1 | -32 | 2 | / | / | -9 | / | /
COC(=O)c1c[nH]n2c(=O)cc(CCl)nc12 | -22 | 6 | -24 | -44 | 20* | 0 | 1
CCOc1ccc(OCc2cccc(C(=O)O)c2)cc1 | 3 | -11 | 20 | 4 | 20* | 3 | 2
Cc1cccc(OCC(=O)Nc2sc3c(c2C#N)CCC3)c1 | 6 | 10 | 6 | -4 | -2 | / | /
C=C1CSc2nc(=O)c3c4c(sc3n21)CCC4 | -4 | -5 | 8 | -6 | 20* | -3 | -3
COc1ccccc1C(=O)NC(CCSC)C(=O)NCc1ccncc1 (stereo not drawn) | 21 | 7 | -14 | 39 | 21* | 0 | 1
COc1ccc(N2CCN(C(=O)c3cn(C)c(=O)c4c3c3ccccc3n4C)CC2)cc1 | -7 | -2 | -20 | -6 | 3 | / | /
COc1ccc2sc(-c3ccccc3OC)c(-c3ccc(SC)cc3)c2c1 | 2 | / | / | / | / | / | /
O=C(CSc1nc2nc3c(cc2c(=O)n1-c1ccccc1)CCCC3)Nc1cccc2ccccc12 | -10 | 0 | 3 | 6 | 19* | 2 | 3
O=C(CCC(=O)c1cccs1)Nc1nnc(C2CC2)s1 | -1 | 4 | -3 | -14 | 3 | / | /
Cc1ccc(C(=O)NCC(=O)N2CCN(c3ccccc3)CC2)cc1 | -5 | 16 | 2 | 16 | 21* | -3 | -3
O=C(c1ccc(Cl)cc1)[C@@H]1[C@@H]2C(=O)N(c3ccccc3)C(=O)[C@@H]2C2c3ccccc3C=NN21 (stereo partly drawn) | 5 | -1 | -14 | -2 | 26* | 4 | 0
Cc1cnc(C(=O)OCC(=O)N2CC(C)CC(C)C2)cn1 (stereo not drawn) | 6 | 4 | 2 | 10 | 6 | / | /
CCOc1ccccc1C(=O)NC(C(=O)N(C)Cc1ccc2c(c1)OCO2)C(C)C (stereo not drawn) | -21 | -10 | -12 | -6 | 9 | / | /
COc1ccc(NCc2ccsc2)cc1 | 0 | 0 | -5 | -3 | -2 | / | /
O=C(COc1cccc(-n2cnnn2)c1)Nc1ccc([N+](=O)[O-])cc1 | -4 | 3 | -10 | 1 | 20* | 2 | 3
SMILES | NRP1-CendR mod | PKA-R1A activ | ATG4B inhibitor | VLA-4 inh | PKA-R2B act | R2B FP artifact | PKA-R2B confirm | others
CCOC(=O)C1C(C(=O)OCC)C2C(=O)C3C(C(=O)OCC)C(C(=O)OCC)C3C(=O)C12 (stereo not drawn) | -3 | / | / | / | / | / | /
CC#CC(=O)NCC1(N(C)Cc2ccccc2)Cc2ccccc2C1 | 3 | 5 | -8 | 2 | 18* | 6 | 2
CN1CCN(C(=O)/C(=C/c2ccc(N(C)C)cc2)NC(=O)c2ccccc2)CC1 | -82 | -9 | -1 | -4 | 20* | 6 | 4
O=C(Nc1ccccc1)c1cc(C2CCCCN2S(=O)(=O)c2ccccc2)on1 (stereo not drawn) | 10 | / | / | / | / | / | /
COc1cccc(NC(=O)C(=O)NCCCN2CCCC2=O)c1 | -9 | 9 | -4 | -4 | 20* | 2 | 2
O=C(c1ccc(OCC2CCCO2)cc1)N1CCN(c2ccccc2)CC1 (stereo not drawn) | 1 | 4 | -8 | 15 | 19* | 3 | 5
COc1ccc(Cl)cc1CN1CCN(c2nc(C)cc(C)c2C#N)CC1 | 6 | 2 | 17 | -5 | 1 | / | /
Cc1ccc(CN(c2ccc(C(=O)NCC3CCCO3)cc2)S(C)(=O)=O)cc1 (stereo not drawn) | 4 | 1 | -5 | -3 | 7 | / | /
O=C1CCC/C1=C/Nc1cccc(F)c1 | 3 | -1 | -4 | -9 | 19* | 5 | 5
CC1=[N+](C)c2ccc3ccccc3c2C1(C)C | -2 | 14 | 1 | -26 | 19* | 7 | 12
CC(C)CN1C(=O)CN(S(C)(=O)=O)CC1(C)C(=O)Nc1ccc2c(c1)OCCO2 (stereo not drawn) | -18 | / | / | / | / | / | /
Cc1cc(C)n(-c2nc(C)nc(NCc3ccccc3)n2)n1 | 0 | -4 | 4 | 15 | -2 | / | /
CCC(C(=O)NC(C)(C)C)n1c(-c2cccc(NC(C)=O)c2)nc2ccccc21 (stereo not drawn) | -1 | / | / | / | / | / | /
CCCCCCCCCCCCCCCC[N+](C)(C)CCN(Cc1ccc(OC)cc1)c1ncccn1 | 8 | -4 | 67* | 27 | 30* | -1 | 36* | PLA2 ctr=61*
Cc1ccc([C@H]2C(C(=O)O)=C[C@@H](CC3CCCC3)N2S(=O)(=O)c2ccc(C)cc2)cc1 | -5 | -3 | 5 | 48 | -5 | / | /
CCNC(=O)NC(=O)CSc1ccc2ccccc2c1 | 1 | -4 | -6 | -1 | 1 | / | /
O=C(CSC1=NCCS1)N1CCCC1 | 0 | -1 | -11 | 25 | 22* | 2 | -2
O=C(CCN1CCCCC1)NNC(=O)C12CC3CC(CC(C3)C1)C2 | -3 | -3 | 1 | 2 | -9 | / | /
CCc1nnc(NC(=O)CSc2nnc(C)n2-c2ccc(C)cc2)s1 | 0 | -1 | -5 | -8 | 19* | 4 | 1
O=C(NC1CCCCC1)c1cc(S(=O)(=O)N2CCN(c3ccccc3)CC2)ccc1Cl | -2 | -7 | 0 | 4 | 20* | 2 | -2

Assay outcomes (PubChem BioAssay)
